# In ChEMBL document CHEMBL2218924, “A broad activity screen in support of a chemogenomic map for kinase signalling research and drug discovery” (Biochem J, 2013):
# Columns and labels:
# [1] = biological target: Homeodomain-interacting protein kinase 3 (Homo sapiens) (UniProt Q9H422); conditions: at 10 µM
# [2] = biological target: T1, Serine/threonine-protein kinase haspin (Homo sapiens) (UniProt Q8TF76); conditions: at 1 µM
# T1 sequence (whole entry): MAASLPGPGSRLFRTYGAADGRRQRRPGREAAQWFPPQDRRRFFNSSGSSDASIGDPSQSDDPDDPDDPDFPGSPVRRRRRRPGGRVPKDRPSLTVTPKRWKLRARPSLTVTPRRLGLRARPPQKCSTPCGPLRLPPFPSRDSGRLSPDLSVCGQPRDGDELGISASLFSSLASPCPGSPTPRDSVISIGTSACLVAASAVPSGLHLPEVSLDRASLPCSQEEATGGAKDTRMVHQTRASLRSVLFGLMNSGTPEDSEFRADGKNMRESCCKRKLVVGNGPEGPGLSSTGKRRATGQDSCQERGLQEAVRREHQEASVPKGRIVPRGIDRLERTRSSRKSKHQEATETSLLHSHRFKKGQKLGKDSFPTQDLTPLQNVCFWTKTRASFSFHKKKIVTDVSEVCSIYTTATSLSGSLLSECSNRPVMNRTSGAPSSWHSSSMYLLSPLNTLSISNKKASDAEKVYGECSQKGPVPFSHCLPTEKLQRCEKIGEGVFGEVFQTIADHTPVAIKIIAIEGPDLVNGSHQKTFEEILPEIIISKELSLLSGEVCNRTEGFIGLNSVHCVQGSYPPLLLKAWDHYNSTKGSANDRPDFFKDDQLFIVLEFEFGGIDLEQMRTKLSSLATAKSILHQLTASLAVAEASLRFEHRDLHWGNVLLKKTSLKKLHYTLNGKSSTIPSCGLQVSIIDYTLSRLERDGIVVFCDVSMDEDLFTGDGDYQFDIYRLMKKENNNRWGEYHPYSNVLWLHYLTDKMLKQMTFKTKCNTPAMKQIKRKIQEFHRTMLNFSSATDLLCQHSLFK
# [3] = biological target: T1, Serine/threonine-protein kinase haspin (Homo sapiens); conditions: at 10 µM
# [4] = biological target: Tyrosine-protein kinase HCK (Homo sapiens) (UniProt P08631); conditions: at 1 µM
# Chain of Tyrosine-protein kinase HCK (Homo sapiens) (P08631 2-526 limits assumed): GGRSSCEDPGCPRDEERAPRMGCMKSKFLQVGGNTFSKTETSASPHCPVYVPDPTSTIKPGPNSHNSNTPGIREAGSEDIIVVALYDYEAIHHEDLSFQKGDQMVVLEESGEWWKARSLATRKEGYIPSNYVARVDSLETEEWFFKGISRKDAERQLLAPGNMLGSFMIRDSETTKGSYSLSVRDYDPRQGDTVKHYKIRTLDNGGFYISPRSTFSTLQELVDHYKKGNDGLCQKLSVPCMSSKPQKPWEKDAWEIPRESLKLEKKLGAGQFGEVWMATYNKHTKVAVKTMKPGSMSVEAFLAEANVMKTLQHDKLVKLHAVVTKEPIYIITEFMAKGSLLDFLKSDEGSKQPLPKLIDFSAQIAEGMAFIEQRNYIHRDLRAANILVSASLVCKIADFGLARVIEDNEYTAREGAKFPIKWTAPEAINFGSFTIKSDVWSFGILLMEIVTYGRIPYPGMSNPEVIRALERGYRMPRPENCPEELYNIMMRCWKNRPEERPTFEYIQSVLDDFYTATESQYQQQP
# [5] = biological target: Tyrosine-protein kinase HCK (Homo sapiens) (UniProt P08631); conditions: at 10 µM
# [6] = biological target: Tyrosine-protein kinase HCK (Homo sapiens) (UniProt P08631); conditions: at 1 µM; remark: listed apart in the source
# [7] = biological target: Tyrosine-protein kinase HCK (Homo sapiens) (UniProt P08631); conditions: at 10 µM; remark: listed apart in the source
# [8] = biological target: Insulin-like growth factor 1 receptor (Homo sapiens) (UniProt P08069); conditions: at 1 µM
# Chain of Insulin-like growth factor 1 receptor (Homo sapiens) (P08069 31-736 limits assumed): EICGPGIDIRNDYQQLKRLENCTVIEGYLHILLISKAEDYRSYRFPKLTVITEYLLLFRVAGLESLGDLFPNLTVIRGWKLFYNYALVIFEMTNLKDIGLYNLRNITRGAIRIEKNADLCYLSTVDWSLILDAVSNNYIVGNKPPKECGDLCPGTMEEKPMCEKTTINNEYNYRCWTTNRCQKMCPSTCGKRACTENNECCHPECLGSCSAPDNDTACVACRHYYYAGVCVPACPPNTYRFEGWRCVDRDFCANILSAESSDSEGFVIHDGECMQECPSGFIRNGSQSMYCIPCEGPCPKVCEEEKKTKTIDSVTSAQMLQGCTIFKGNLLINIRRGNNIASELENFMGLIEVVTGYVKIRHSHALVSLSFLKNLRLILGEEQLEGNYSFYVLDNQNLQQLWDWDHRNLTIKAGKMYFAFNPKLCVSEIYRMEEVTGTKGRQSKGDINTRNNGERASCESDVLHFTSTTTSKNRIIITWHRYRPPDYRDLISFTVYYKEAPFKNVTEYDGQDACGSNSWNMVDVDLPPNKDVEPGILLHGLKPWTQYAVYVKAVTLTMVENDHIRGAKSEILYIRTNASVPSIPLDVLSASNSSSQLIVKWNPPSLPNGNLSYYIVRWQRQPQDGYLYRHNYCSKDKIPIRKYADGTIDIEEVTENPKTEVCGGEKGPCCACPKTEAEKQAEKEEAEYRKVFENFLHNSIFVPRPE
# Chain of Insulin-like growth factor 1 receptor (Homo sapiens) (P08069 741-1367 limits assumed): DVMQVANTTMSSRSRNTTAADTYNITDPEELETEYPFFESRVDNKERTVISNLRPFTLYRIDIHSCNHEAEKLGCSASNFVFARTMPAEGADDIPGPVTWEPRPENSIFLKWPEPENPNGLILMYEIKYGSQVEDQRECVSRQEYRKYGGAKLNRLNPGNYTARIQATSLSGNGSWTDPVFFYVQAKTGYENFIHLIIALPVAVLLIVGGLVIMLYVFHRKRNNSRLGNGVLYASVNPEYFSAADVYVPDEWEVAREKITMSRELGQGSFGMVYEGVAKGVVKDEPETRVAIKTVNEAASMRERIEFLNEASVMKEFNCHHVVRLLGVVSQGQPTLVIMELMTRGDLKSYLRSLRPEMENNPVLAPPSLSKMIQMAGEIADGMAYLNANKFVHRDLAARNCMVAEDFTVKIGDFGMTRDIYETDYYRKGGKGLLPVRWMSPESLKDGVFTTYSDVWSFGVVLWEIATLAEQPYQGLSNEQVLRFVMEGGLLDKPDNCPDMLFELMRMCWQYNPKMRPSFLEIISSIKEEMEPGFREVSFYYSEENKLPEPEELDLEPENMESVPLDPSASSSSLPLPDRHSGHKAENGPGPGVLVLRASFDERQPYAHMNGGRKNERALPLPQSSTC
# [9] = biological target: Insulin-like growth factor 1 receptor (Homo sapiens) (UniProt P08069); conditions: at 10 µM
# [10] = biological target: T2, Protein kinase C zeta type (Homo sapiens) (UniProt Q05513); conditions: at 10 µM
# T2 sequence (whole entry): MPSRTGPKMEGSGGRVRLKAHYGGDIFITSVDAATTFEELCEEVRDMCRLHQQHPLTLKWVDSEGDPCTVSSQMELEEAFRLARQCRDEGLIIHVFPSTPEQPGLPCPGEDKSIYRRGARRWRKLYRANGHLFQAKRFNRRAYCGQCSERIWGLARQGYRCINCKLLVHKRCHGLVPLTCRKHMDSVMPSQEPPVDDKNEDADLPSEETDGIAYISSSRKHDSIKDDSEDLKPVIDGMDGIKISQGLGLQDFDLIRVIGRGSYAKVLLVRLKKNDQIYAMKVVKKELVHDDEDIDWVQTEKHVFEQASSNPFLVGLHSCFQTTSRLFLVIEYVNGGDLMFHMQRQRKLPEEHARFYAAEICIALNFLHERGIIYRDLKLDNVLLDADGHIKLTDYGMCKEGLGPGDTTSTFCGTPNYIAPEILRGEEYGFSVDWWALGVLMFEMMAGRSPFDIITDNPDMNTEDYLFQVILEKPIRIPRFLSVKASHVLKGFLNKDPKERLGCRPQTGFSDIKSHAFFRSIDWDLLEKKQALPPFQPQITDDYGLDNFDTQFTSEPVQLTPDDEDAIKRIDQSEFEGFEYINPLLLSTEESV
# Chain of Homeodomain-interacting protein kinase 3 (Homo sapiens) (Q9H422 whole entry, looked up): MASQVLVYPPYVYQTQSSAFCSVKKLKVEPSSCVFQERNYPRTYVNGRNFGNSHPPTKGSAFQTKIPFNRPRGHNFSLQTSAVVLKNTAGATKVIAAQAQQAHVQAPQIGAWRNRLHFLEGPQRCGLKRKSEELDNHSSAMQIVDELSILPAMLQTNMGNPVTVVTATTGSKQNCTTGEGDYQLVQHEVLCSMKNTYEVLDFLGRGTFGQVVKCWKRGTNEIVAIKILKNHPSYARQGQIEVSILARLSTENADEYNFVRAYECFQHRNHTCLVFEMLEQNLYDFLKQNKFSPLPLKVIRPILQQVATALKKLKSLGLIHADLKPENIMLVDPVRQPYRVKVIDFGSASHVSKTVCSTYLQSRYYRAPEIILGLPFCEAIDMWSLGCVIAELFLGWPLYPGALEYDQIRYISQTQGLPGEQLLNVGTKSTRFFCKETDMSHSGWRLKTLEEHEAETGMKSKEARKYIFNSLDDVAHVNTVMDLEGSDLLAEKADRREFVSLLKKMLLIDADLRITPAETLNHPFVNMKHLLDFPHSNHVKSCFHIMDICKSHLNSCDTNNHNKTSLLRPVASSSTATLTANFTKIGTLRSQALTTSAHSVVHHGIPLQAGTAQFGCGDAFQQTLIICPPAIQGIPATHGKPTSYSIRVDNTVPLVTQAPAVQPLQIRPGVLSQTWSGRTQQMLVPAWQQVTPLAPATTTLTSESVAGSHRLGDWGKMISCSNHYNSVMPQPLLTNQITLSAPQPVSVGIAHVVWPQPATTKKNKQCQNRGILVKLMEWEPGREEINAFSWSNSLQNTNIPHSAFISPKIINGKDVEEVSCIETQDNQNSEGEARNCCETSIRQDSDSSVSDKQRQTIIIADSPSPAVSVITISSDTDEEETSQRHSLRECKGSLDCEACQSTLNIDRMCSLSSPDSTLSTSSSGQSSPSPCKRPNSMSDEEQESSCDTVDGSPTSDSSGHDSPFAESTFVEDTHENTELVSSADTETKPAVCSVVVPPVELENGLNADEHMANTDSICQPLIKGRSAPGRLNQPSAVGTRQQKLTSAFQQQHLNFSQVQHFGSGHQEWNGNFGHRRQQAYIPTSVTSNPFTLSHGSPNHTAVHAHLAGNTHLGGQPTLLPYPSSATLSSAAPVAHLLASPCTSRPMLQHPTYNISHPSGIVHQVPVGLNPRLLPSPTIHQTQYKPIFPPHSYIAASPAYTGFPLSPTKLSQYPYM
SMILES,residual activity [1] [%],residual activity [2] [%],residual activity [3] [%],residual activity [4] [%],residual activity [5] [%],residual activity [6] [%],residual activity [7] [%],residual activity [8] [%],residual activity [9] [%],residual activity [10] [%]
O=C1NC(=O)c2cc(Nc3ccc(F)cc3)c(Nc3ccc(F)cc3)cc21,99,103,41,63,21,87,49,102,108,101
N#CC(C#N)=C(N)/C(C#N)=C/c1ccc(O)cc1,–,88,65,84,64,99,87,–,–,–
c1ccc2c(-c3ccncc3)c[nH]c2c1,91,48,8,68,65,104,89,–,–,84
CC(C)n1cnc2c(NCc3ccccc3)nc(NCCCO)nc21,106,101,95,81,70,84,81,78,103,107
Oc1n[nH]c2nnc(-c3c(-c4ccccc4)nn4ccccc34)cc12,97,114,106,75,67,92,80,67,37,104
Cc1cc(Nc2nc(-c3ccccc3)nc3ccccc23)n[nH]1,–,103,67,23,4,27,5,17,1,102
Nc1cccc(-c2cc3c(Oc4cccc(O)c4)ncnc3[nH]2)c1,–,86,45,4,1,-3,-1,99,124,–
c1ccc(-c2n[nH]c3c2oc2ccccc23)cc1,61,90,48,71,51,98,81,–,139,117
CC#CC(=O)Nc1cc2c(Nc3ccc(F)c(Cl)c3)ncnc2cn1,95,119,98,85,88,95,88,147,86,103
CO[C@H]1[C@@H](OC)C[C@H](C)[C@@H](OC)C2=CC(=O)C=C(NC(=O)/C(C)=C/C=C/[C@H](OC)[C@@H](OC(N)=O)/C(C)=C/[C@@H]1C)C2=O,105,88,78,78,76,–,103,137,113,106
COc1cc2ncnc(Nc3ccc(NC(=O)c4ccccc4)cc3)c2cc1OC,90,92,59,69,20,100,60,–,135,103
COc1cc2ncnc(Nc3ccc(Oc4ccccc4)cc3)c2cc1OC,105,–,–,4,5,20,3,117,112,104
C[C@@H](N)[C@H]1CC[C@H](C(=O)Nc2ccncc2)CC1,95,109,97,–,94,91,97,111,109,76
Cc1cccc(-c2[nH]c(C(C)(C)C)nc2-c2ccc3c(c2)OCO3)n1,–,92,75,94,79,102,99,–,–,–
O=C(Nc1cccc(Nc2nccc(Nc3cccc(C(F)(F)F)c3)n2)c1)C1CC1,103,71,32,42,7,78,78,51,6,116
CC(=O)c1ccc(N2CCOCC2)cc1O,98,78,39,84,74,97,107,148,–,106
Ic1cccc(CSc2nnc(-c3ccncc3)o2)c1,100,104,85,74,56,85,89,96,124,98
N#CCCc1ccc2c(c1)-c1[nH]c3ccc([N+](=O)[O-])cc3c1CC(=O)N2,–,–,74,30,6,27,16,117,144,41

SMILES,residual activity [1] [%],residual activity [2] [%],residual activity [3] [%],residual activity [4] [%],residual activity [5] [%],residual activity [6] [%],residual activity [7] [%],residual activity [8] [%],residual activity [9] [%],residual activity [10] [%]
Nc1nc(Nc2ccc(S(N)(=O)=O)cc2)nn1C(=S)Nc1c(F)cccc1F,21,–,–,10,4,13,1,109,98,77
CN(C)CCCn1cc(C2=C(c3c[nH]c4ccccc34)C(=O)NC2=O)c2ccccc21,35,43,12,74,54,113,84,127,–,16
COc1ccc(OC)c2c(=S)c3ccccc3[nH]c12,73,114,56,85,70,101,95,103,136,86
CCN(CC)C(=O)c1ccc(Nc2nc(OCC3CCCCC3)c3nc[nH]c3n2)cc1,62,–,–,31,5,43,7,–,–,95
Cc1cncc2cccc(S(=O)(=O)N3CCCN(C(=O)CN)C[C@H]3C)c12,–,91,62,69,60,98,73,134,–,50
CO[C@@H]1[C@H](N(C)C(=O)c2ccccc2)C[C@H]2O[C@]1(C)n1c3ccccc3c3c4c(c5c6ccccc6n2c5c31)C(=O)NC4,68,78,43,7,5,–,12,115,68,102
CCOc1cc2ncnc(Nc3cccc(Br)c3)c2cc1OCC,92,97,66,34,6,17,4,89,106,69
N#Cc1cnc2cnc(NCc3cccnc3)cc2c1Nc1ccc(F)c(Cl)c1,–,102,67,17,12,–,91,97,–,94
CC[n+]1c(/C=C/N(C)c2ccccc2)n(-c2ccccc2)c2ccc(-c3nc4ccccc4s3)cc21,–,99,59,97,34,104,95,126,43,96
CCN(CC)CCCCN1c2ccccc2Oc2ccc(Cl)cc21,99,81,36,101,103,109,112,136,90,112
O=[N+]([O-])c1ccc(-c2nc(-c3ccc(F)cc3)c(-c3ccncc3)[nH]2)cc1,109,86,77,77,29,97,97,114,141,103
CC(=O)O/N=C1\C(=C2\C(=O)Nc3cc(Br)ccc32)Nc2ccccc21,76,93,74,22,9,3,-1,142,110,95
COc1cc2ncnc(N3CCN(C(=O)Nc4ccc(Oc5ccccc5)cc4)CC3)c2cc1OC,102,79,82,79,71,91,85,–,–,116
Cc1nc(-c2ccccc2)c(-c2ccncc2)o1,103,94,35,24,20,96,91,94,128,112
O=C1Nc2ccc(Br)cc2/C1=C\c1cc2c([nH]1)CCCC2,76,–,–,59,52,–,–,–,128,102
Cc1ccc(NC2=CC(=O)c3sc(C)nc3C2=O)cc1,97,105,116,85,74,103,99,75,116,102
COc1cc2ncc(-c3ccccc3)nc2cc1OC,100,76,64,69,56,–,–,133,–,–
